HEK cytotox: cytotoxic compounds in HEK 293 cells | HEK 293 viability, ATP luminescence (CellTiter-Glo), 48-72 h | Potency, µM (titrated, usually from 115 µM), inactives show at the highest dose activity change, negative = cytotoxicity, hits mostly inhibitors | 94,000 tested, 6.6% active | AID 1345083; further: nearly all actives have a fitted effect of over 60% in size
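CellTiter-Glo luminescence (cellular ATP) was read after 48 or 72 hr of compound exposure at 37 degree Celsius. Cells were HEK 293 plated at 250 cells/well.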
hNpr1 antagonist: blocks ANP-stimulated signaling of human Npr1 receptor; P16066; HEK293 hNpr1 GloSensor cGMP, ANP-stimulated luminescence; Potency, µM (highest dose often 46.3 µM), without a hit: at the top dose activity change, negative = inhibition, usual class: inhibitors; 76,000 tested, 1.6% active; AID 1347048; calls by dose curve; further: nearly all actives have a fitted effect of over 60% in size
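Compound pre-incubated 30 min at room temperature on GloSensor-loaded HEK293 cells stably carrying hNpr1 and the pGS-40F cGMP biosensor. Stimulation uses hNppA at 0.1 nM final; luminescence is taken at baseline and 20 min post-agonist.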
FLuc inh: blocks purified firefly luciferase enzyme activity; P08659; purified P. pyralis luciferase, luminescence, biochemical; Potency, µM (titrated, usually from 115 µM), actives largely listed as inhibitors; 76,000 tested, 2.5% active; further: nearly all actives have a fitted effect of over 65% in size
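Cell-free enzyme assay, 10nM P. pyralis luciferase, luciferin and ATP each at 10uM. Inhibition profiled over a 6-point titration, read as luminescence.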
SNCA expr inh: SNCA gene expression inhibition; HEK-293 SNCA-luciferase knock-in, luminescence, 24 h; Potency, µM (series often up to 57.2 µM), without a hit: top-dose activity change, negative = inhibition, most hits filed as inhibitors; 140,000 tested, 0.17% active; AID 1671194;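 further: plate controls were DMSO cells for no effect and cell-free wells for full effect; nearly all actives have a fitted effect of over 45% in size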
SNCA viab count: cell viability loss counter-screen; HEK-293-SNCA-luc viability, GF-AFC fluorescence, 24 h; Potency, µM (highest dose often 57.1 µM), inactives show at the highest dose activity change, negative = cytotoxicity, hits mostly cytotoxic; 150,000 tested, 0.12% active; AID 1671193;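 further: 0% = DMSO-treated cells and -100% = medium-only wells without cells; nearly all actives have a fitted effect of over 30% in size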
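Cytotoxicity counterscreen: after 24 h compound treatment of genome-edited SNCA-luciferase HEK-293 cells, live-cell protease substrate GF-AFC read by fluorescence after 30 min; activity scaled between DMSO (0%) and medium-only (-100%), curves Hill-fitted.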
3T3 cytotox: cytotoxic compounds in NIH 3T3 cells | 94,000 tested, 4.3% active | Potency, µM (doses to about 96.7 µM), for inactives: at the top dose activity change, negative = cytotoxicity, hits mostly inhibitors | NIH 3T3 viability, CellTiter-Glo ATP luminescence, 48-72 h | AID 1345082; further: nearly all actives have a fitted effect of over 55% in size
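Viability of NIH 3T3 cells after 48 or 72 hr compound treatment at 37 °C was assessed by CellTiter-Glo, with luminescence imaged following a 10 min room-temperature step.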
An asterisk follows results filed as active; i = inactive; u = inconclusive; x = no result shown; ! = not active in a repeat; [ ] = another dose, or the depositor's remark. An excerpt weighted towards active compounds, which were near 7.4% of everything screened. Unless noted, the call rests on the fitted dose curve; in most records, active means well fitted curve in the direction sought with a large enough effect; inconclusive means small, poorly fitted or top-dose-only effect, or another doubt; inactive means no such curve, though single readings can be large; an effect the other way counts as inactive or inconclusive. Unless noted, on the % scale 0 is the no-effect control and ±100 the full control effect; potency means the concentration at half of the fitted maximal effect.

SMILES	HEK cytotox	hNpr1 antagonist	FLuc inh	SNCA expr inh	SNCA viab count	3T3 cytotox
O=C(C1CCCCC1)N1CCN2CCS(=O)(=O)N(C3CC3)C(=O)C2C1 (stereo unspecified)	-25.5%	x	x	-16.2%	-5.3%	-38.7%
Cn1c([C@H]2CCN(Cc3cnc4ccccc4c3)C2)nc2ccccc21	70.8µM*	-6.5%[70.6 µM]	i	-2.3%[87.6 µM]	-22.8%[87.6 µM]	u
COc1ccc(F)cc1-c1ccc(CN2CCCCC2C(=O)NCCc2ccc(Cl)cc2)cc1 (stereo unspecified)	31.6µM*	x	x	x	x	u
O=C1Nc2ccc(-c3ccccc3F)cc2C(=O)N2C[C@@H](NS(=O)(=O)c3ccc(F)cc3)C[C@@H]12	u	0.1%	i	-8.5%	3.1%	u
CN(CC[C@H]1CN(C(=O)c2ccnc(Cl)c2)CC[C@H]1CC(=O)O)c1ccccc1	-5.7%[172 µM]	-0.9%[70.6 µM]	i	7.7%[87.6 µM]	-0.6%[87.6 µM]	28.2µM*
CN1CCC(NC(=O)Cc2c[nH]c3ncc(-c4ccccc4)cc23)CC1	u	-16.0%[70.6 µM]	i	-2.3%[87.6 µM]	10.7%[87.6 µM]	u
C#CCNC(=O)c1cn2cc(-c3ccc(C)cc3)sc2n1	4.0%[172 µM]	x	x	52.5%[87.6 µM]	6.0%[87.6 µM]	-8.7%[138 µM]
COc1ccc(-c2cc3c(=O)n(CCNC(=O)c4cc(Cl)ccc4F)ccn3n2)cc1	79.4µM*	-19.8%	u	2.9%	-18.1%	-19.0%
Cc1ccc(CNC(=O)N2CCCCCC2c2nc(-c3ccccc3)no2)cc1 (stereo unspecified)	u	x	x	26.5%	-1.5%	u
O=C1NCCCCCCN(C(=O)c2cccnc2)[C@H]2C[C@H](C(=O)N3CCc4ccccc4C3)C[C@@H]12	-1.9%	0.7%	i	7.3%	-9.4%	28.2µM*
CN1Cc2c(cc(N3CCOCC3)nc2-c2cccc(N[S+](C)(=O)[O-])c2)C1=O	u	6.8%[70.6 µM]	i	107.3%[87.6 µM]	9.2%[87.6 µM]	14.1µM*
CNS(=O)(=O)CCNc1nc(-c2ccccn2)nc2c1c(C)nn2C	3.0%	9.1%	i	-10.5%	4.2%	-0.5%
CC1(COc2ccccc2)COc2ccc(C(=O)NCc3ccccc3)cc2N1 (stereo unspecified)	63.1µM*	-22.2%[70.6 µM]	i	u	u	50.1µM*
CCOc1cccc(CN2CCC3(Cc4ccccc4CNC3=O)C2)c1 (stereo unspecified)	u	x	x	0.4%	-3.0%	-16.0%
Cc1ccc(S(=O)(=O)c2ccc([N+](=O)[O-])o2)cc1	x	x	x	x	9.47µM*	x
Cc1nn(-c2ccccc2)c(C)c1[C@@H]1C=C[C@@H](NCc2cccc(C#N)c2)C1	63.1µM*	-13.0%[70.6 µM]	i	68.7%[87.6 µM]	-20.0%[87.6 µM]	u
COc1cccc(CN2CCc3c(cc(C(=O)Nc4ccccc4)n3C)C2)c1	44.7µM*	-25.9%	15.8µM*	183.7%	3.4%	u
COc1cccc(C(=O)Nc2ccc3c(c2)CN(Cc2cccc(OC)c2OC)C(=O)C(C)O3)c1 (stereo unspecified)	28.2µM*	-18.5%	i	0.5%	1.4%	35.5µM*
COc1c(CCC(=O)O)cccc1O[C@@H]1O[C@H](CO)[C@@H](O)[C@H](O)[C@H]1O	x	x	x	x	-11.0%	x
Cc1nc2scc(CC(=O)NCC(C)C)n2c(=O)c1-c1cc(C)n(-c2ccc(C(C)C)cc2)n1	79.4µM*	-11.3%	u	-3.8%	1.9%	u
CC(=O)NC1(C)CCN(Cc2cccc(-c3ccc4c(c3)OCCN4C)c2)C1 (stereo unspecified)	u	u	22.4µM*	184.0%[87.6 µM]	u	89.1µM*
Cc1onc(-c2ccccc2Cl)c1-c1nc(C2CCOC2)no1 (stereo unspecified)	-25.8%	4.7%	i	13.7%	9.4%	-29.9%
CC(=O)N1CCCC1C(=O)Nc1ccc(-c2nc3ccccc3o2)cc1 (stereo unspecified)	u	0.5%	15.8µM*	130.9%	-2.5%	-7.6%
COc1ccccc1NC(=O)c1cc2c(n1C)CCN(Cc1cccc(C)c1)C2	u	-0.1%	31.6µM*	58.2%	6.3%	u
Cc1noc2c(NCCCn3ccnc3)cc(-c3ccccn3)nc12	-23.1%[172 µM]	0.7%[70.6 µM]	i	19.2%[87.6 µM]	-18.7%[87.6 µM]	25.1µM*
SMILES	HEK cytotox	hNpr1 antagonist	FLuc inh	SNCA expr inh	SNCA viab count	3T3 cytotox
O=C(NCCc1ccc(F)cc1)c1ccc2nnc(-c3ccc(Cl)cc3)n2c1	u	x	x	-5.2%	-13.8%	u
O[C@@H]1C[C@@H](c2nc(-c3ccc(F)cc3)no2)N(Cc2ccncc2)C1	70.8µM*	u	63.1µM*	113.7%[87.6 µM]	-4.8%[87.6 µM]	u
O=C(NCCN1CCOCC1)c1ccc(-c2ccc(N3CCCCCC3)nc2)cc1	35.5µM*	-23.6%	u	-9.9%	-25.4%	35.5µM*
CCOC(=O)C1CCN(C(=O)c2ccc3nnc(C(C)(C)C)n3c2)CC1	-22.0%	x	x	2.9%	-15.5%[12.5 µM]	-26.3%
CCN1CCN(C(=O)c2cc(-c3ccc(F)cc3)nc3c2cnn3C)CC1	-2.9%[172 µM]	x	x	13.9%[87.6 µM]	3.1%[87.6 µM]	u
COc1ccc(NC(=O)C2CN(C3CCCCC3)C(=O)N2)cc1OC (stereo unspecified)	-7.5%	x	x	1.9%	2.9%	-29.6%
O=S(=O)(c1ccc(C(F)(F)F)cc1)N1CCC(C2CCNC2)CC1 (stereo unspecified)	79.4µM*	0.3%	i	-2.7%	2.2%	u
Cc1noc2c(NCCCn3ccnc3)cc(-c3cccs3)nc12	u	-1.7%[70.6 µM]	i	49.7%[87.6 µM]	-1.7%[87.6 µM]	u
Cc1cccc(OCCc2noc(C3CCCCN3C(=O)Nc3ccccc3)n2)c1 (stereo unspecified)	u	x	x	-12.2%	6.6%	u
COc1ccc(NC(=O)c2nc3sccn3c2-c2ccc(C(F)(F)F)cc2)cc1	u	x	x	-9.3%	-9.4%	u
CCOC(=O)[C@@H]1CN(C(C)=O)[C@H]2c3ccc(OC)cc3O[C@@H]12	u	x	x	x	x	-29.2%
CC1(C(=O)NCc2cccnc2)CCc2cnc(Nc3ccccc3)nc21 (stereo unspecified)	89.1µM*	2.0%[70.6 µM]	i	u	u	25.1µM*
Cc1ccc(CN2CC(Oc3ccccc3C(=O)NC3CC3)C2)cc1	u	-1.7%	i	14.9%	-25.5%	u
Cc1cccc(C(=O)NC2CCN(c3cc(-c4cccs4)[nH]n3)C2)c1 (stereo unspecified)	u	-16.5%	i	-11.7%	-2.0%	u

Screening results as filed in PubChem BioAssay.
